Among the data in PubChem BioAssay AID624098 (National Center for Advancing Translational Sciences (NCATS), 2012) are immobility values, retold here.

Records with an inconclusive call do not appear. Activity calls are given as the source filed them.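 How the source made its calls: active means immobility above 50% at 10 µM after 1 hour; inconclusive means immobility from 15% to 50% at 1 hour; inactive means immobility below 15%.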

One test is described as follows: Assay for General Anesthetic Phenotype in Xenopus Tadpoles. Particulars: startle-response immobility, 1 h, at 10 µM, stronger effect = higher value. The text has this: Anesthetic development has remained a largely empirical process. There are growing concerns about the cognitive effects of known general anesthetics and acceleration of the onset of neurodegenerative disease. The compounds' toxicity and multiple specific binding targets in the mammalian brain [4] has made them less attractive as drug leads. This assay was designed for the in vivo follow-up testing of compounds in tadpoles. References: [1] S.L. Bianchi, T. Tran, C. Liu, S. Lin, Y. Li, J.M. Keller, R.G. Eckenhoff, and M.F. Eckenhoff, Brain and behavior changes in 12-month-old Tg2576 and nontransgenic mice exposed to anesthetics. Neurobiol Aging 29 (2008) 1002-10. Z. Xie, Y. Dong, U. Maeda, R.D. Moir, W. Xia, D.J. Culley, G. Crosby, and R.E. Tanzi, The inhalation anesthetic isoflurane induces a vicious cycle of apoptosis and amyloid beta-protein accumulation. J Neurosci 27 (2007) 1247-54. P. Honegger, and J.M. Matthieu, Selective toxicity of the general anesthetic propofol for GABAergic neurons in rat brain cell cultures. J Neurosci Res 45 (1996) 631-6. M.F. Eckenhoff, K. Chan, and R.G. Eckenhoff, Multiple specific binding targets for inhaled anesthetics in the mammalian brain. J Pharmacol Exp Ther 300 (2002) 172-9. C.A. Butts, J. Xi, G. Brannigan, A.A. Saad, S.P. Venkatachalan, R.A. Pearce, M.L. Klein, R.G. Eckenhoff, and I.J. Dmochowski, Identification of a fluorescent general anesthetic, 1-aminoanthracene. Proc Natl Acad Sci U S A 106 (2009) 6501-6. W.A. Lea, J. Xi, A. Jadhav, L. Lu, C.P. Austin, A. Simeonov, and R.G. Eckenhoff, A high-throughput approach for identification of novel general anesthetics. PLoS One 4 (2009) e7150.
Pre-limb bud Xenopus tadpoles were obtained in large batches from Nasco, Inc. Batches of 10 tadpoles were placed in 20 mm Petri dishes with approximately 20 ml of pond water ("pond water" is approximately a 20-fold dilution of Ringers saline solution). Compounds were added to the pond water from DMSO stock to obtain 100, 10 and 1 microM concentrations. Tadpoles were then incubated with these solutions for 1 hour, and then scored for "anesthesia". Anesthesia in this case is lack of movement in response to a sharp tap on the Petri dish lid, i.e., a lack of startle response. This correlates well to the loss of righting reflex in rodents and the loss of consciousness in humans. The pond water is then changed, and the return of a startle response is monitored for 24 hours. Immobility at 24 hours is considered death.
Consider `N#Cc1ccc(-c2ccc(=O)n(CC(=O)NCCc3ccccc3)n2)cc1`, for which the immobility was 0% (inactive).
Still for that read-out and setting: under `O=C(Cn1nc(-c2ccncc2)ccc1=O)NCCc1ccccc1` stands 5% (inactive); under `O=C(Cn1nc(-c2ccc(F)cc2)ccc1=O)NCCc1ccccc1`, 5% (inactive).

The same test, now with this note: startle-response immobility, 1 h, measured here: 24 h immobility, toxicity/death, at 10 µM.
`N#Cc1ccc(-c2ccc(=O)n(CC(=O)NCCc3ccccc3)n2)cc1` yielded an immobility of 5%.
The same measure, in the same setting: for `O=C(Cn1nc(-c2ccncc2)ccc1=O)NCCc1ccccc1` the value was 10%.
On the same count and under the same terms, for `O=C(Cn1nc(-c2ccc(F)cc2)ccc1=O)NCCc1ccccc1` the value was 0%.
